Measurements taken from PubChem BioAssay.
Calls of active or inactive are those of the source.

Key:
[1] = small molecules captured by biotinylated probe aFSTL3 – biochemical, small-molecule microarray, fluorescence 635/667, stem cell growth factor project, primary screen (AID 1064); details: higher = more signal;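 further: measures binding of the biotinylated anti-FSTL3 antibody to printed compounds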
[2] = binders from COS7 lysate, DM2A8 probe, primary screen, torsin A project, cell lysate, small-molecule microarray, fluorescence 635/667 (AID 1065); details: higher = more signal, COS7 lysate expressing mutant human TOR1A
[3] = small molecules captured by biotinylated probe aFGF2 – biochemical, small-molecule microarray, fluorescence 635/667, stem cell growth factor project, primary screen (AID 1067); details: higher = more signal;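 further: measures binding of biotinylated aFGF2 protein to printed compounds on slides; z-score merges feature fluorescence and signal-to-noise across triplicate slides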
[4] = small molecules captured by biotinylated probe aFGF10 – biochemical, small-molecule microarray, fluorescence 635/667, stem cell growth factor project, primary screen (AID 1071); details: higher = more signal;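 further: score merges 667 nm spot intensity and signal to noise from triplicate slides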
[5] = molecular target: Neurogenic locus notch homolog protein 2 (Homo sapiens) (UniProt Q04721); assay: small molecules binding Notch2 protein – biochemical, small-molecule microarray, 635 nm fluorescence, stem cell growth factors, primary screen (AID 1073); details: higher = more signal
[6] = molecular target: Pro-neuregulin-1, membrane-bound isoform (Homo sapiens) (UniProt Q02297); assay: small molecules binding neuregulin-1 protein – biochemical, small-molecule microarray, fluorescence 635/667, psychiatric disease protein project, primary screen (AID 1075); details: NRG1 binding, 635 nm fluorescence, higher = more signal;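 further: score combines 667 nm spot fluorescence with signal to noise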
[7] = test system: Neuregulin-1 EGF-like domain; assay: small molecules binding NRG1 EGF domain – biochemical, small-molecule microarray, 635 nm fluorescence, primary screen (AID 1081); details: higher = more signal;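 further: binding of the protein to compounds printed on small-molecule microarray slides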
[8] = FRG1 expression reporter modulators in myotubes – cell-based, C2C12 myotubes, firefly/Renilla luciferase, luminescence, FRG1 inhibition for FSHD, primary screen (AID 1084); details: FRG1 promoter luciferase, higher = more signal, called active from +8 up or from −8 down
[9] = small molecules captured by biotinylated probe aFST – biochemical, small-molecule microarray, fluorescence 635/667, stem cell growth factor project, primary screen (AID 1086); details: higher = more signal;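 further: score merges 667 nm fluorescence with signal-to-noise of each printed compound spot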
[10] = binders of probe aHhip on microarray, primary screen, stem cell growth factor project, biochemical, small-molecule microarray, fluorescence 635/667 (AID 1087); details: higher = more signal;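 further: score merges spot fluorescence at 667nm with spot signal to noise ratio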
[11] = test system: PRMT1 (protein arginine N-methyltransferase 1); assay: small molecules binding arginine methyltransferase PRMT1 – biochemical, small-molecule microarray, 635 nm fluorescence, primary screen (AID 1088); details: higher = more signal;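 further: binding of Prmt1 protein to compounds spotted on small-molecule microarray slides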
[12] = growth effects on S. cerevisiae YJM789 – YJM789 clinical isolate, OD600, 24 h, basal, primary screen (AID 1089); details: higher = more signal, called active from +8 up or from −8 down;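 further: growth of clinical yeast isolate S. cerevisiae YJM 789 seeded 1000 cells per well; test concentration not given here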
[13] = S. pombe growth modifiers, basal conditions – strain 972, OD600, 24 h, no modulator, primary screen (AID 1090);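 further: basal condition with compound alone and no growth modifier present; test concentration not given here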; details: S. pombe 972 growth, higher = more signal, called active from +8 up or from −8 down
[14] = budding yeast growth modifiers under rapamycin – strain BY4716, OD600, 96 h, primary screen (AID 1091); further: test concentration not given here; details: S. cerevisiae BY4716 + rapamycin, higher = more signal, called active from +8 up or from −8 down
[15] = molecular target: Torsin-1A-interacting protein 2 (Homo sapiens) (UniProt Q8NFQ8); assay: small molecules binding lysate-expressed LULL1 – cell lysate, human LULL1 lysate, 635/667 nm fluorescence, primary screen (AID 1092); details: small-molecule microarray, hLULL1 lysate binding, 635 nm fluorescence; higher = more signal;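 further: probe is lysate of COS7 cells overexpressing human LULL1; score merges per-feature 667 nm fluorescence with signal-to-noise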
[16] = optical density change of DRC41 E. coli – strain DRC41, OD650, 24 h, E. coli filamentation project, primary screen (AID 1093);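 further: MC1000 strain lacking acrAB efflux and sulA so SOS filamentation is blocked; test concentration not given here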; details: E. coli DRC41 growth, higher = more signal, called active from +8 up or from −8 down
[17] = probe aLefty2 binding to arrayed compounds – biochemical, biotinylated probe, 635/667 nm fluorescence, primary screen (AID 1094); details: small-molecule microarray, higher = more signal;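 further: score merges spot fluorescence near 667 nm with spot signal-to-noise ratio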
[18] = test system: Noggin (protein binding on small-molecule microarray); assay: small molecules binding Noggin protein – biochemical, 635/667 nm fluorescence, primary screen (AID 1095); details: 635 nm fluorescence, higher = more signal;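 further: score merges 667 nm feature fluorescence with signal to noise over triplicate slides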
[19] = molecular target: Neurogenic locus notch homolog protein 3 (Homo sapiens) (UniProt Q9UM47); assay: small molecules binding NOTCH3 protein – biochemical, 635/667 nm fluorescence, primary screen (AID 1096); details: small-molecule microarray, 635 nm fluorescence, higher = more signal
[20] = probe aEGFR binding to arrayed compounds – biochemical, biotinylated probe, 635/667 nm fluorescence, primary screen (AID 1097); details: small-molecule microarray, higher = more signal;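 further: probe is a biotinylated anti-EGFR antibody binding compounds printed on slides; score combines fluorescence near 667 nm and signal to noise of each spot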

Neurogenic locus notch homolog protein 2 (Homo sapiens), sequence (Q04721 whole entry, looked up, canonical isoform): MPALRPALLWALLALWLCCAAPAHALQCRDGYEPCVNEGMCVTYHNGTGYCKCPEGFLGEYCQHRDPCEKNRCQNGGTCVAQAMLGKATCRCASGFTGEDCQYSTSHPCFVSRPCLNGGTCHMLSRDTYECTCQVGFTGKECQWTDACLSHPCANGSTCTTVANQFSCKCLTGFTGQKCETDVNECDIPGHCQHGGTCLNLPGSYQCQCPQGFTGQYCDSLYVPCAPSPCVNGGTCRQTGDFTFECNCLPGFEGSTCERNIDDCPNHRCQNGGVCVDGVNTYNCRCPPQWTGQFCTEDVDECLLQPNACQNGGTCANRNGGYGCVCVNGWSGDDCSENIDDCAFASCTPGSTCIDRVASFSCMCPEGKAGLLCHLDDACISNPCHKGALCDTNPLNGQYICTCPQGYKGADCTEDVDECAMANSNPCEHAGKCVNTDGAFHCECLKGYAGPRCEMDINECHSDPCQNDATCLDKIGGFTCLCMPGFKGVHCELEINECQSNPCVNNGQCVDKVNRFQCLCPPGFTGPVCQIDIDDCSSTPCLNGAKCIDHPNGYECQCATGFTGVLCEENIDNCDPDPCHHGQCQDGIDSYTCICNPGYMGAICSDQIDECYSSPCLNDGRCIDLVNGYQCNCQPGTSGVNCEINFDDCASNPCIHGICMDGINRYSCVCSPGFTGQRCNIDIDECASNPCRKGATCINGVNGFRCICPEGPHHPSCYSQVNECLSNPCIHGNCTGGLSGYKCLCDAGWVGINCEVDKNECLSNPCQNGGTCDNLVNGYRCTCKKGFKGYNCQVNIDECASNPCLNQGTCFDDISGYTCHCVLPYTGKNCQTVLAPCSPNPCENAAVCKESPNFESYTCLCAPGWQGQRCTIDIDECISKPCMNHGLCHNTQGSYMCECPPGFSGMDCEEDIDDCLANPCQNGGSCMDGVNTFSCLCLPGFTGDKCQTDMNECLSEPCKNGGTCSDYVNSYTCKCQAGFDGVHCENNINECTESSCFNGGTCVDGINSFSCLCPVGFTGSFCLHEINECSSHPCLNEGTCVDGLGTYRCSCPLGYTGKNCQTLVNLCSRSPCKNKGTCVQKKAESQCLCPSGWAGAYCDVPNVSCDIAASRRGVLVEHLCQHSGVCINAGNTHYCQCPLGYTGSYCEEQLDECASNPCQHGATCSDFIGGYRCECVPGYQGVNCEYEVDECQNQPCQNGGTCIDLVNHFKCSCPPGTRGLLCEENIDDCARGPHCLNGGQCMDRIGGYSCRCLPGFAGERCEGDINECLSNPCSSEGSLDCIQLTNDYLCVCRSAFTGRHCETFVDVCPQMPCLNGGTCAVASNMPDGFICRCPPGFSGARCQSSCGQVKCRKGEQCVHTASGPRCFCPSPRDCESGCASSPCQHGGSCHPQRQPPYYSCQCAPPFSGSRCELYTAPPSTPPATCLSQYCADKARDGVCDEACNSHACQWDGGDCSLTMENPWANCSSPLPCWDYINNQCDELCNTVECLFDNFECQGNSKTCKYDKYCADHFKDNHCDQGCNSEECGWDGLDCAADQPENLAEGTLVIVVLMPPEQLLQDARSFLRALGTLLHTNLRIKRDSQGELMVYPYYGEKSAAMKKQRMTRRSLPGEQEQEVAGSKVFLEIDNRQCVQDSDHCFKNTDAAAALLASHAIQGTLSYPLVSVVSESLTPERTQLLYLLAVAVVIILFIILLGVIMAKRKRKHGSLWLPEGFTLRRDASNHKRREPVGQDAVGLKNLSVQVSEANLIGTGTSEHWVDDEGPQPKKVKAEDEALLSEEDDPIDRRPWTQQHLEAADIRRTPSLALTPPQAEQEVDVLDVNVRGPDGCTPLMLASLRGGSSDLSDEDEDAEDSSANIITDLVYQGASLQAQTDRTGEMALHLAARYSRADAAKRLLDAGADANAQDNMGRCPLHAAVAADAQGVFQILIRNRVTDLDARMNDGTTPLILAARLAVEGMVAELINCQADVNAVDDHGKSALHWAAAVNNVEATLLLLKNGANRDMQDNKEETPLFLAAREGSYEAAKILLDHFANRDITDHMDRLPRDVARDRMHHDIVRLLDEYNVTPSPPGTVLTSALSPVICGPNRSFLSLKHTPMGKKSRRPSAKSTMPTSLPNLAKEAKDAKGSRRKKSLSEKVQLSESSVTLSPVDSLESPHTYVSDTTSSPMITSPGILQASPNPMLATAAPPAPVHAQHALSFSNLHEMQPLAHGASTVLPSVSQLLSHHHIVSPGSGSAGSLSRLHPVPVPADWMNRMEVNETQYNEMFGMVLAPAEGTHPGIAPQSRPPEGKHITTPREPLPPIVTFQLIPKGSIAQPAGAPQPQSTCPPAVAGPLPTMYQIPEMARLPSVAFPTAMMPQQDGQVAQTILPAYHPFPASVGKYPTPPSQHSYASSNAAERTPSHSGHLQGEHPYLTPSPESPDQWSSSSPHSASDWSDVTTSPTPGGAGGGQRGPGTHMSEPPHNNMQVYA
Torsin-1A-interacting protein 2 (Homo sapiens), sequence (Q8NFQ8 whole entry, looked up): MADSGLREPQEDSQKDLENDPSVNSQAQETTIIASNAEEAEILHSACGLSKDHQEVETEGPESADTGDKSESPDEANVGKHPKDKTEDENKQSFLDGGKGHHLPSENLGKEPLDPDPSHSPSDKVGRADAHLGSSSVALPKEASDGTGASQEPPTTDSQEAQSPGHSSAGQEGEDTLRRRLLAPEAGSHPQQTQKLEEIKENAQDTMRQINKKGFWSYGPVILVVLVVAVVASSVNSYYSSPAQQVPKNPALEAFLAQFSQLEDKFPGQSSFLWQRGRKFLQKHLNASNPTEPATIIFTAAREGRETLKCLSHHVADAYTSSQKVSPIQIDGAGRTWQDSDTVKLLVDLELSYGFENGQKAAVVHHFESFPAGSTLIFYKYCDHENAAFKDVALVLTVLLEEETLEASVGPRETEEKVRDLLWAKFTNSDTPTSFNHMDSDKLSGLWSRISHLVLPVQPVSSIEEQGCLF
Pro-neuregulin-1, membrane-bound isoform (Homo sapiens), sequence (Q02297 whole entry, looked up, the tested form may be a part, canonical isoform): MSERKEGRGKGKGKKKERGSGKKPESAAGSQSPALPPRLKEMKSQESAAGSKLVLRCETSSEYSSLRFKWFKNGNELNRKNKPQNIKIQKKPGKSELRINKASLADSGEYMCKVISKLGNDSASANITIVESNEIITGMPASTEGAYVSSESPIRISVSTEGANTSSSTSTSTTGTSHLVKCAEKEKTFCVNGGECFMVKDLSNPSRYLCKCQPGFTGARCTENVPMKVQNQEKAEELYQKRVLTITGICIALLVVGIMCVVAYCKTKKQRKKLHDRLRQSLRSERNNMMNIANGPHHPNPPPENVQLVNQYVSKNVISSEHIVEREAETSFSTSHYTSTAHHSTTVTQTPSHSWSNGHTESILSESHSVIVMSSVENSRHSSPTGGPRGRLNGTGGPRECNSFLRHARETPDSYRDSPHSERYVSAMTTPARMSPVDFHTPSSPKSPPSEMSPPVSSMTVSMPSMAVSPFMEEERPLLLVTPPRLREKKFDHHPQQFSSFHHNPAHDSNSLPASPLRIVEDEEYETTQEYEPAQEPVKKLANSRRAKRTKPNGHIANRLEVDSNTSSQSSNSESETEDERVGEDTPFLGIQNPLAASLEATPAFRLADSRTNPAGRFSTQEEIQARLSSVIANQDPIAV

Row | SMILES | composite z-score [1] | composite z-score [2] | composite z-score [3] | composite z-score [4] | composite z-score [5] | composite z-score [6] | composite z-score [7] | z-score [8] | composite z-score [9] | composite z-score [10] | composite z-score [11] | z-score [12] | z-score [13] | z-score [14] | composite z-score [15] | z-score [16] | composite z-score [17] | composite z-score [18] | composite z-score [19] | composite z-score [20]
1 | COC(=O)C1=CC(CCCO)=CC(C2CC2)N(C)C=C1C(=O)OC (stereo not given) | 0.0334 | -0.144 | -0.101 | -0.0269 | 0.448 | 2.06 | 0.935 | -0.327 (inactive) | -0.308 | -0.0994 | 0.723 | -1.81 (inactive) | -0.761 (inactive) | -1.62 (inactive) | 2.79 | -0.705 (inactive) | -0.117 | -0.178 | -0.752 | -0.43
2 | O=C1C2C=CC(C(O)c3ccc(F)cc3)N(n3cnnc3)C2C(=O)N1Cc1ccccc1 (stereo not given) | 0.352 | -0.131 | -0.12 | -0.201 | -0.0052 | 0.439 | -0.191 | 0.594 (inactive) | 0.19 | -0.282 | -0.301 | 0.271 (inactive) | 0.767 (inactive) | -0.1 (inactive) | 1.05 | -0.997 (inactive) | 0.0137 | -0.685 | -0.874 | -0.208
3 | CCCC[C@@H]1C[C@H]1[C@@H](NC(=O)c1ccccc1)c1ccc(C(F)(F)F)cc1 | 0.79 | -1.02 | -0.0908 | -0.333 | -0.601 | -0.612 | -0.521 | -0.858 (inactive) | 0.0249 | -0.175 | -0.914 | 0.82 (inactive) | 0.987 (inactive) | 0.151 (inactive) | -0.962 | -0.582 (inactive) | 0.161 | 0.337 | -0.769 | -0.15
4 | C=C(/C(=C/C[C@@H](OC(C)=O)c1cccc(OCCO)c1)c1cc(C(=O)OC)ccc1OC)C(C)C | -0.367 | 1.11 | -0.0799 | 0.451 | -0.114 | -0.202 | 0.938 | 0.608 (inactive) | 0.313 | 0.0373 | 1.07 | -0.373 (inactive) | 0.114 (inactive) | -0.87 (inactive) | 1.69 | 0.251 (inactive) | 0.0347 | 0.575 | 0.666 | -0.0987
